The campaign covered roughly 3,300 compounds. Fewer than 10 were called active.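 The calls were made as follows: active = growth inhibition above 90% in viable cell count at a single dose; inactive = growth inhibition below 90%.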 Only a sample is shown.
Test: HT29 colon tumor cell growth inhibition, primary screen, imaging, high content imaging, 24 h, CellTiter-Glo (AID 770);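 as to condensed nuclei: share of cells whose nuclear area falls below control median minus 1.5 SD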
Conditions: HT29 cell number by imaging, at 10 µM, stronger effect = higher value; for condensed nuclei: measured here: percent cells with condensed nuclei
[1] = measured here: ATP CellTiter-Glo viability

Row | SMILES | growth inhibition | growth inhibition [1] [%] | condensed nuclei [%]
1 | Cc1cc(OCC(=O)Nc2ccc3oc(-c4ccncc4)nc3c2)ccc1Cl | -2.56% (inactive) | -0.21 | 2.42
2 | COc1cccc(C2/C(=C(\O)c3ccc4c(c3)OCCO4)C(=O)C(=O)N2CCN(C)C)c1 (stereo not given) | 2.52% (inactive) | -0.26 | 1.83
3 | CCCC(=O)N(Cc1cc2ccccc2[nH]c1=O)c1ccccc1OC | 0.99% (inactive) | 5.4 | 3.75
4 | CN(C)CCCN(CCCNC(=O)/C=N/O)Cc1ccccc1 | -11.9% (inactive) | -9.76 | 2.84
5 | CC1CCN(c2[nH]c(=S)c(C#N)c3c2CCCC3)CC1 | 2.28% (inactive) | -10.9 | 1.9
6 | CCOC(=O)CC1=NC(=O)CS1 | 7.12% (inactive) | 1.44 | 1.37
7 | CCCCCCSC1=C(C#N)C(c2ccccc2)CC(=O)N1 (stereo not given) | -14.4% (inactive) | -7.19 | 3.36
8 | Cc1ccc(CNc2oc(COc3ccccc3Cl)nc2C#N)cc1 | -7.99% (inactive) | -1.41 | 4.34
9 | COc1ccc(S(=O)(=O)N2CCC(N3CCCCC3)CC2)cc1 | -21.4% (inactive) | 3.08 | 2.89
10 | C1CCC(C(CC2CCCCN2)C2CCCCC2)CC1 (stereo not given) | 99.3% (active) | 97.5 | 30.1
11 | CC1(C)Cc2c(sc3c2C2=NCCN2C=N3)CS1 | 8.06% (inactive) | 0.86 | 5.47
12 | CCOC(=O)c1cc(CC)sc1NC(=O)C1CC1 | -8.79% (inactive) | -9.23 | 2.27
13 | CC1(C)CC(N(Cc2ccco2)C(=O)Cc2ccccc2)CCO1 (stereo not given) | 12.6% (inactive) | 0.11 | 2.03
14 | N#C/C(C(=O)NCc1ccco1)=C1/SC(Cc2ccc(F)cc2)C(=O)N1c1ccccc1 (stereo not given) | 16.5% (inactive) | -3.7 | 7.66
15 | CN(C)C(=O)COn1c(SCC(=O)N(C)C)nc2ccccc2c1=O | 100% (active) | -74.5 | 7.94
16 | C=C(C)CSC1=C(C#N)C(c2ccsc2)CC(=O)N1 (stereo not given) | -9.27% (inactive) | -4.29 | 1.96
17 | COCCOC(=O)C1=C(C)OC(N)=C(C#N)C1c1ccco1 (stereo not given) | 13.2% (inactive) | 1.7 | 3.33
18 | CCOC(=O)c1[nH]c2cc3c(cc2c1NC(=O)CN1CCC(C)CC1)OCO3 | 37.9% (inactive) | 20 | 3.55
19 | COc1cc(-c2cc(C(F)(F)F)n3ncc(C(=O)O)c3n2)cc(OC)c1OC | -25.6% (inactive) | -14.3 | 2.49
20 | Cc1[nH]c(=O)[nH]c(=O)c1S(=O)(=O)N1CCCC1 | 7.67% (inactive) | -13.2 | 3.07
21 | CN1CCN(/C=N/c2sc3c(c2C#N)CCCCC3)CC1 | 45.9% (inactive) | 15.9 | 4.6
22 | COc1ccc(C2NC(=O)NC(O)(C(F)(F)F)C2C(=O)c2ccc(F)cc2)cc1 (stereo not given) | -33.6% (inactive) | 0.76 | 2.45
23 | CCc1cc(=O)oc2c(CN3CCN(C)CC3)c(O)c(Cl)cc12 | 52.2% (inactive) | -8.76 | 4.11
24 | CC(C)Sc1nc(N2CCCC2)c2c(c1C#N)CC(C)(C)OC2 | -32.3% (inactive) | -22.9 | 2.77
25 | CNC(=O)CC(C(=O)O)c1ccc(OC(C)C)cc1 (stereo not given) | 14% (inactive) | 5.18 | 2.97

Row | SMILES | growth inhibition | growth inhibition [1] [%] | condensed nuclei [%]
26 | COc1ccc(C2C(C(C)=O)=C(O)C(=O)N2c2nccs2)cc1OC (stereo not given) | 6.29% (inactive) | -2.95 | 3.31
27 | COC(=O)c1ccc(C2/C(=C(/O)c3ccc(OC)cc3)C(=O)C(=O)N2Cc2ccco2)cc1 (stereo not given) | 26.5% (inactive) | -0.21 | 4.2
28 | O=C(NCCOCCOCCNC(=O)c1cccnc1)c1cccnc1 | -50.5% (inactive) | -16.6 | 2.66
29 | CCCCN(C(=O)CCC(=O)O)C1CC(=O)N(c2ccc(OCCC)cc2)C1=O (stereo not given) | 20.1% (inactive) | 7.14 | 1.69
30 | CCC(NC(=O)Nn1cnnc1)(C(F)(F)F)C(F)(F)F | 3.51% (inactive) | -0.07 | 2.8
31 | CCN(CC)CCNc1nc2c(c(=O)[nH]c(=O)n2C)n1CCOc1ccccc1 | -28.8% (inactive) | -0.48 | 2.26
32 | O=C(O)c1c[nH]c2ccc(S(=O)(=O)N3CCOCC3)cc12 | -36.6% (inactive) | -2.36 | 1.85
33 | CC1(C)CC(=O)C=C(NCCO)C1 | 25.6% (inactive) | 9.68 | 3.37
34 | CC(C)c1cc(NCCCN2CCOCC2)n2c(nc3ccccc32)c1C#N | -4.17% (inactive) | -7.5 | 5.23
35 | CN1CCc2c(n(CC(O)CN3C(=O)c4ccccc4S3(=O)=O)c3ccccc23)C1=O (stereo not given) | 3.96% (inactive) | -10.2 | 8.09
36 | Cc1ccc(C2C(C(=O)c3cc4ccccc4o3)=C(O)C(=O)N2CCN(C)C)o1 (stereo not given) | -17.9% (inactive) | -1.01 | 2.37
37 | Cc1cc(Cn2ccnc2)c(C)cc1Cn1ccnc1 | 13.6% (inactive) | 11.6 | 3.14
38 | O=C(c1ccco1)N1CCN(CCOCCOc2cccc3ccccc23)CC1 | -0.64% (inactive) | -9.08 | 4.04
39 | COc1ccc(/C(O)=C2/C(=O)C(=O)N(c3ncccn3)C2c2ccc(OC)c(OC)c2)cc1 (stereo not given) | 59.3% (inactive) | 10.6 | 4.07
40 | N#CC1=C(SCC(=O)c2ccccc2)NC2=C(C(=O)CCC2)C1c1ccco1 (stereo not given) | 77% (inactive) | 12.5 | 20.4
41 | Oc1oc(-c2ccccc2)nc1C=NCc1ccncc1 | 2.2% (inactive) | -2.06 | 3.2
42 | Cc1cc(=O)oc(C)c1C(=O)Nc1cccc2nonc12 | 38% (inactive) | 7.72 | 3.32
43 | Cc1nc2sc(C#N)c(N)c2c2c1CCCC2 | -26.7% (inactive) | -6.54 | 1.98
44 | COc1ccc(-c2onc(C)c2-c2ccccc2)c(O)c1 | 25.2% (inactive) | -2.05 | 4.31
45 | CCOC(=O)COc1ccc(Oc2nc(C)cc(OC)n2)nn1 | -1.19% (inactive) | 1.86 | 5.21
46 | CC(=Nc1ccc(C)c(C)c1)C1=C(O)CCC1=O | 6.59% (inactive) | -5.94 | 3.62
47 | CCCc1nc2n[nH]c(N)c2c2c1CCCC2 | 3.73% (inactive) | 6.01 | 3.31
48 | CC(NC(=O)CSc1nnc(COc2ccccc2)o1)c1ccccc1 (stereo not given) | 2.08% (inactive) | -10.8 | 4.42
49 | CCN1C(=O)CC(N2CCN(c3ccc(OC)cc3)CC2)C1=O (stereo not given) | -5.76% (inactive) | -6.84 | 4.31
50 | Cc1ccc(NC(=O)Cn2nc(C)c3ccccc3c2=O)cc1 | -20% (inactive) | -4.94 | 3.28
